# KDM5B inhibitor = blocks human KDM5B histone demethylase activity; AID 1347165; KDM5B demethylase, FDH-coupled NADH fluorescence (FDH is formaldehyde dehydrogenase); 220,000 compounds, 2.6% hits; Q9UGL1; Potency, µM (series often up to 57.7 µM), usual class: inhibitors; active = well fitted inhibition curve with a large enough effect; inconclusive = small, poorly fitted or top-dose-only effect; inactive = no such curve, though single readings can be large or run the other way; note: potency is the fitted concentration of half-maximal effect; 0% is about no effect; nearly all actives have a fitted effect of over 70% in size
#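 Measured: NADH fluorescence change, 30 min, RT. System: KDM5BΔAP 200 nM final, H3K4me3 peptide, α-KG, Fe(II), ascorbate, NAD⁺ plus FDH, pH 7.5 HEPES. Compounds: titrated, 10 min pre-incubation with enzyme.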
# IP6K1 inh = inhibitors of human IP6K1. activity change, % (series mostly up to about 58 µM). IP6K1 kinase, ADP-Glo luminescence, 2 h; stronger effect = lower value. 140,000 compounds, 0.81% hits. Q92551; in the data active = activity change below about -25%; note: % is set by controls: 0 for no effect and ±100 for the full control effect
#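 ADP-Glo luminescence measures ADP made by human IP6K1 during a 2 h RT reaction with ATP/IP6 (mix at 1.3 mM/130 uM); top library doses 57.5 and 19.1 uM final.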
# The depositor's hits bear a star; i = inactive; ? = inconclusive; nt = no result given. Shown are actives, neighbours in structure and some others; about 2.8% of the full set was active somewhere.
SMILES,KDM5B inhibitor,IP6K1 inh
CC1=C[C@@H](CN2CCN(C)CC2)[C@H](C(C)C)C[C@H]1Cc1nnc(-c2ccc(N(C)C)cc2)o1,?,-4
Cn1cccc1C(=O)N1CCC(Nc2cccnc2)C1 (stereo not drawn),i,6
COc1ccc(OC)c(-c2nc(CN3CCCC(C(C)(C)O)C3)c(C)o2)c1 (stereo not drawn),20µM*,43
CN(C)C(=O)c1ccc2nnc(-c3ccc(Cl)cc3)n2c1,nt,4
CCn1c(CO)nnc1C1CC(NC(=O)c2[nH]c3ccc(OC)cc3c2C)C1 (stereo not drawn),28µM*,54
CNc1nc2c(s1)C(c1ccc(F)c(F)c1)CC(=O)N2 (stereo not drawn),32µM*,-37*
Cc1nc2ncccn2c1C(=O)N1CCC(c2[nH]ncc2-c2ccccc2)CC1,28µM*,-3
Oc1ccc(-c2nc(C3CC3)nc3c2CN(Cc2ccc(OC(F)(F)F)cc2)CC3)cc1,i,6
COc1ccc2[nH]c(C(=O)NCC(=O)N3CCCCCCNC(=O)CC3c3ccccc3)cc2c1 (stereo not drawn),16µM*,14
O=C(NCCc1ccccn1)c1cc(F)cc(F)c1,i,nt
COC[C@@H]1CN(Cc2cccc(C#N)c2)C[C@H]1c1ccccn1,i,8
Cc1ncoc1C(=O)N1CCC(C2CCN(Cc3cccc(F)c3F)CC2)C1 (stereo not drawn),i,13
Cc1cccc(-c2ocnc2C(=O)Nc2cccc(C)c2C)c1,i,nt
O=C(NC(C(=O)N1CCOCC1)C1CCN(C(=O)c2cccc(F)c2)CC1)c1ccc2c(c1)OCO2 (stereo not drawn),i,2
COC1C(=O)N(CC2CC2)C12CCN(C(=O)c1ccc(C)nc1)CC2 (stereo not drawn),i,18
Cc1ccc(S(=O)(=O)N[C@H]2CO[C@H]3[C@@H]2OC[C@@H]3n2nnnc2Oc2ccc(-n3cncn3)cc2)cc1,i,1
Cc1cc(C[C@@H]2COC[C@@H]2NC(=O)CN2CCN(c3ncccn3)CC2)on1,?,-3
O=C(NCCC1=CCCCC1)c1ccccc1C(F)(F)F,i,nt
Cn1ncc(N2CCC(NC(=O)c3ccc4c(c3)OCO4)CC2)cc1=O,i,37
COc1ccc(NC(=O)CN(C)C(=O)c2nn(C)c(=O)c3ccccc23)cc1,i,nt
CCOc1ccccc1NC(=O)N1CCC[C@H]1C(=O)N1CCCCCCNC(=O)CC1,i,-3
COC[C@@H]1[C@H](C(=O)N2CCN(c3ccccc3OC)CC2)CCC(=O)N1C,i,12
COc1ccc(-c2nc(C)nc3c2CCN(CC2CC2)CC3)cc1,40µM*,-1
Cc1ccc(CN2CC(C(=O)N(C)CC(=O)Nc3c(Cl)cccc3Cl)CC2=O)cc1 (stereo not drawn),i,nt
Cc1cn2nc(C(=O)NC3CCCCCC3)cc2c(N2CCCC2)n1,6.3µM*,10
SMILES,KDM5B inhibitor,IP6K1 inh
CCN(Cc1ccc(Br)s1)C(=O)Cn1nnc(-c2ccc(Cl)cc2)n1,i,nt
Cc1nc(CN2CC3(CCN(C)C3)c3cc(C(=O)Nc4ccc(F)cc4)ccc32)cs1 (stereo not drawn),25µM*,-13
COc1ccc(CC2CCN(C(=O)c3c(C)noc3-c3ccc4c(c3)OCO4)CC2)cc1,20µM*,-12
COc1ccc(CC2CN(C(=O)c3ccnc(N)c3)CCO2)cc1 (stereo not drawn),25µM*,6
COc1ccc2c(c1)C(C[C@H]1CN(C(=O)C3CCC3)CC[C@H]1CC(=O)O)=NCC2,35µM*,16
COc1ccc(-c2nnc(SCC(=O)NC3CCCC3)nc2-c2ccc(OC)c(OC)c2)cc1OC,?,-12
Cc1ccc2c(CN3CCN(c4ccccn4)CC3)cc(=O)oc2c1C,i,nt
COc1ccccc1-c1nc(C(=O)NCc2cccnc2)n2ccncc12,79µM*,-9
N#Cc1cccc(CN2C[C@@H](CO)[C@H](c3ccccn3)C2)c1,13µM*,6
c1ccc(CCc2nc3nccc(-c4ccc5c(c4)OCCCO5)n3n2)cc1,?,2
OCCOc1ccc(CNCC2CCCO2)cc1 (stereo not drawn),i,nt
COc1cc(/C=N/OCc2ccccc2)ccc1OCc1ccc(C(=O)O)cc1,i,nt
O=C(NCCc1nc(Cc2ccccc2)no1)c1ccc2nccn2c1,18µM*,-14
CC(C)CCNC(=O)c1cnc2n1CCN(Cc1ccc3[nH]ccc3c1)CC2,i,-6
O=C1CCN(Cc2ccncc2)CCCC(C(=O)NC2CCN(Cc3ccccc3)CC2)CCN1 (stereo not drawn),i,5
CCC(C)c1ccc(NC(=O)COC(=O)c2nn(C)c(=O)c3ccccc23)cc1 (stereo not drawn),i,nt
COc1ccc(-c2cc3c(=O)n(CCNC(=O)c4cc(OC)cc(OC)c4)ccn3n2)cc1,i,-5
CNC(=O)Cn1nc(-c2cccc([N+](=O)[O-])c2)c2ccccc2c1=O,i,nt
COc1ccc(-c2cc(N3CCC(NC(=O)c4ccc(OC)cc4C)CC3)n[nH]2)cc1,i,15
CCOCC1(C)COc2ccc(C(=O)Nc3cccc(OC)c3)cc2N1 (stereo not drawn),32µM*,-2
O=C(NC1CCCC1)N1CC(Oc2ccc(-c3nc(-c4ccccc4)no3)cc2)C1,i,6
CCc1noc(-c2cccn3c(CNC(=O)COc4ccccc4)nnc23)n1,32µM*,-7
FC(F)(F)c1cccc(-c2nccn3c(C4CN(Cc5ccc6cn[nH]c6c5)C4)ncc23)c1,?,-9
CCCCNc1nc(N)c2[nH]c(=O)n(Cc3ccc(OCCN(C)C)nc3)c2n1,nt,-4
CC(C)(OCc1nn(Cc2ccccc2)c2ccccc12)C(=O)O,nt,-9
SMILES,KDM5B inhibitor,IP6K1 inh
O=C(Cc1c[nH]c2ncc(-c3ccccc3)cc12)N1CCCC1,?,-13
CCN(CC)S(=O)(=O)c1ccc(-c2nc(C)ccc2OC)cc1,?,5
Cc1ccc(-c2cc3c(=O)n(CCNC(=O)c4cc(Cl)ccc4F)ccn3n2)c(C)c1,?,-2
O=c1[nH]c2cc3c(cc2cc1CN1CC[C@H](O)C1)OCO3,28µM*,10
CCCn1cc(S(=O)(=O)c2ccccc2)c(=O)c2cc(F)c(N3CCCCCC3)cc21,?,2
Cc1nn(-c2ccccc2)nc1C(=O)N[C@H](C)c1onc(C)c1C(=O)O,32µM*,-13
Cc1cc(N2CCOCC2)nc2ccc(NC(=O)NC(C)C)cc12,i,nt
COc1ccccc1-c1nc(C(=O)NCc2cccnc2)n2ccccc12,89µM*,-10
O=C(NCc1ccco1)c1ccc(-c2ccc(N3CCCCCC3)nc2)cc1,?,11
Cc1cccc(NC(=O)C2(C#N)CCCC2)c1C,i,nt
COc1ccc(CN2Cc3[nH]cnc3C[C@H]2c2nc(-c3ccc(F)c(Cl)c3)no2)cc1,?,6
COc1nc2nc(CCc3ccccc3)n(C)c2cc1-c1cccc(NC(C)=O)c1,35µM*,5
COc1ccccc1-c1ccnc(-n2ncc(C(=O)NCCc3cccnc3)c2C2CC2)n1,32µM*,-6
C=CCSC1=N/C(=C\c2c(C)cc(C)cc2C)C(=O)S1,i,nt
C=CCn1cc2c3c(cccc31)[C@H](CC(C)C)N[C@H](C(=O)N1CCN(C)CC1)C2,22µM*,12
COc1ccc(CN2CCOc3nc(-c4ccc(O)c(F)c4)ncc3C2=O)cc1,32µM*,9
CN(C)C(=O)c1ccc2oc(CN3CCN(C(=O)Nc4cccc(Cl)c4)CC3)nc2c1,i,nt
